{"source": "PubChem BioAssay (NCATS)", "note": "Results filed as inconclusive are left out. Calls of active or inactive are those of the source. Calls follow the shape of the dose curve; as a rule, active = well fitted activation curve with a large enough effect; inconclusive = small, poorly fitted or top-dose-only effect; inactive = flat fitted curve, though single readings scatter.", "data": [{"experiment": "Primary redox qHTS assay for identification of artifact compounds. (AID 1845223);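 also: 0% = DMSO and 100% = reference compound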", "settings": "Amplex Red/HRP redox cycling with DTT, fluorescence; series mostly up to 53.8 µM; redox activity (% of DA3003): at the top concentration", "summary_of_the_method": "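Amplex Red (25 uM) and HRP (250 mU/mL) in HBSS, with compounds for 15 min, then 250 uM DTT for 30 min, room temperature, dark. Fluorescence 525/598 nm read; normalized to DMSO and 10 uM DA3003; Hill fit.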", "values": [{"smiles": "OC[C@@]1(O)CO[C@@H](OC[C@H]2O[C@@H](Oc3c[nH]c4ccccc34)[C@H](O)[C@@H](O)[C@@H]2O)[C@@H]1O", "redox activity (% of DA3003)": "-9.88% [at 25.6 µM] (inactive)"}, {"smiles": "OC[C@H]1O[C@@H](OCCc2ccccc2)[C@H](O[C@@H]2OC[C@](O)(CO)[C@H]2O)[C@@H](O)[C@@H]1O", "redox activity (% of DA3003)": "-0.326% [at 25.6 µM] (inactive)"}, {"smiles": "COc1ccc(-n2[nH]c(=O)c3[nH]c4cc(Cl)ccc4c(=O)c3c2=O)c(C)c1", "redox activity (% of DA3003)": "-2.78% (inactive)"}, {"smiles": "CCn1cc(NC(=S)Nc2cc(Cl)ccc2OC)c(C(N)=O)n1", "redox activity (% of DA3003)": "-4.71% (inactive)"}, {"smiles": "C=C(C(=O)O)C1CCC2(C)CCC(O)C(C)(O)C2C1", "note": "(stereo not given)", "redox activity (% of DA3003)": "-10.3% (inactive)"}, {"smiles": "CC1=CC(=O)C(=C(C)C)CC2C1CCC2(C)O", "note": "(stereo not given)", "redox activity (% of DA3003)": "3.53% (inactive)"}, {"smiles": "O=C1CCC=CC1(O)C(=O)OCc1ccccc1O[C@@H]1O[C@H](CO)[C@@H](O)[C@H](O)[C@H]1O", "note": "(stereo not given in full)", "redox activity (% of DA3003)": "-2.62% [at 25.6 µM] (inactive)"}, {"smiles": "O=C(O)c1ccc(OC2OC(CO)C(O)C(O)C2O)cc1", "note": "(stereo not given)", "redox activity (% of DA3003)": "-11.3% (inactive)"}, {"smiles": "C/C=C/c1ccc2c(c1)[C@@H](C)[C@H](c1ccc(O)cc1)O2", "redox activity (% of DA3003)": "-5% (inactive)"}, {"smiles": "CC1=C(COC2OC(CO)C(O)C(O)C2O)C(C(CO)C(=O)O)CC1", "note": "(stereo not given)", "redox activity (% of DA3003)": "-17.4% (inactive)"}, {"smiles": "Cc1ccc(S(=O)(=O)Nc2ccccc2N2CCCCC2)s1", "redox activity (% of DA3003)": "-4.21% (inactive)"}, {"smiles": "O=C(CN1C(=O)C2(CCCC2)NCC1c1cc(F)cc(F)c1)Nc1ccc2c(c1)CC1(C2)C(=O)Nc2ncccc21", "note": "(stereo not given)", "redox activity (% of DA3003)": "19.3% (inactive)"}, {"smiles": "CC(C)[N+]1(C)C2CCC1CC(OC(=O)C(CO)c1ccccc1)C2", "note": "(stereo not given)", "redox activity (% of DA3003)": "-5.85% (inactive)"}, {"smiles": "CC1=CC(=O)CC(C)(C)C1CCC(C)O[C@@H]1O[C@H](CO[C@@H]2OC[C@@H](O)[C@H](O)[C@H]2O)[C@@H](O)[C@H](O)[C@H]1O", "note": "(stereo not given in full)", "redox activity (% of DA3003)": "-0.0191% [at 25.6 µM] (inactive)"}, {"smiles": "C=CC1(C)C=C2C(=O)OC(=O)C3=C(CCCC3(C)C)C2(O)CC1", "note": "(stereo not given)", "redox activity (% of DA3003)": "4.49% (inactive)"}]}]}
